GC-A act – GC-A stimulated cGMP production enhancers – HEK293 GC-A cells, cGMP TR-FRET, EC30 ANP, primary screen; 0% at EC30 ANP, 100% saturating ANP; activation, % at 10 µM; Atrial natriuretic peptide receptor 1 (Homo sapiens), P16066; 0.14% of 370,000 active; in the data active means activation above about 40%
PLC-gamma1 inh – PLC-gamma1 enzyme inhibitors, primary screen, biochemical, fluorescence, purified enzyme. fluorogenic substrate. 0.84% of 370,000 active. 1-phosphatidylinositol 4,5-bisphosphate phosphodiesterase gamma-1 (Homo sapiens), P19174. inhibition, % at 12.2 µM; in the data active means inhibition above about 9.5%
Target sequence (P19174 whole entry, looked up): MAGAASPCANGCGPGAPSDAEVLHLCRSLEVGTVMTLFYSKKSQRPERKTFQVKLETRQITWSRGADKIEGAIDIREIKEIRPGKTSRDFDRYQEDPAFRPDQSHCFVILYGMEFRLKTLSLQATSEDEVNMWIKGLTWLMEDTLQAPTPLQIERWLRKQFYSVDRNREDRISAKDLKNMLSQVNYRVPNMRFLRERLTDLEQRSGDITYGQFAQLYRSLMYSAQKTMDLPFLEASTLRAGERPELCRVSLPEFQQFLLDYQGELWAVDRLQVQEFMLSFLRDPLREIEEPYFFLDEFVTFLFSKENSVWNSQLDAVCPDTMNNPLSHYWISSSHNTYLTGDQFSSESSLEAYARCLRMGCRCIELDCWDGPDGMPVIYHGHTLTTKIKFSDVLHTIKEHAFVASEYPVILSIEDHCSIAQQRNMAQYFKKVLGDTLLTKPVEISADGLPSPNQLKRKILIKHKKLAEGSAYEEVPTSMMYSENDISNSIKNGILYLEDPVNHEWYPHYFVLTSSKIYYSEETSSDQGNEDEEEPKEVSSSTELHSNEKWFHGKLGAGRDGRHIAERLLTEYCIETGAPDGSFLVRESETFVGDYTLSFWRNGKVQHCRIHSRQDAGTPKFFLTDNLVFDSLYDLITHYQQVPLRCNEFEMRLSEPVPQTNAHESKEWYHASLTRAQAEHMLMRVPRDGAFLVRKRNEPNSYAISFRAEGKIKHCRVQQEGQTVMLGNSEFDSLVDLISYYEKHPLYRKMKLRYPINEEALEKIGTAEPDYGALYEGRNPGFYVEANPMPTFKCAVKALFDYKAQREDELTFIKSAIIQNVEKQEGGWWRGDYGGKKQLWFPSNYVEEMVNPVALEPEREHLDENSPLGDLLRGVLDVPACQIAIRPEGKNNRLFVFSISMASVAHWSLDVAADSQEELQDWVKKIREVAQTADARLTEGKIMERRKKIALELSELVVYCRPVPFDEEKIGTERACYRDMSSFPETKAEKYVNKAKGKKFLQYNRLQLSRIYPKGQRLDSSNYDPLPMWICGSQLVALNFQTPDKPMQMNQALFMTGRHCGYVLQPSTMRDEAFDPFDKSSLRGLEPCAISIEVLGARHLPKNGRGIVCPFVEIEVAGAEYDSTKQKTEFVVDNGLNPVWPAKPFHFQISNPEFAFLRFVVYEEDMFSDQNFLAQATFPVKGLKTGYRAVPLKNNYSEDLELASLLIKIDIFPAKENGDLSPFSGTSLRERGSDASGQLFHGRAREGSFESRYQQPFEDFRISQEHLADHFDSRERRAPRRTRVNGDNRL
PLC-beta3 inh – human PLC-beta3 inhibitors, primary screen, biochemical, fluorescence. 1-phosphatidylinositol 4,5-bisphosphate phosphodiesterase beta-3 (Homo sapiens), Q01970. Purified PLC-beta3, fluorogenic substrate. inhibition, % at 12.2 µM. 0.18% of 370,000 active; in the data active means inhibition above about 11%
Rce1 inhib – yeast Rce1p protease inhibitors, primary screen, biochemical, fluorescence, cell-free homogeneous; calls only; 0.27% of 290,000 active; AID 2563, 2010; yeast membranes, quenched prenylated peptide cleavage fluorescence;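 active means fall in fluorescence gain of 50% or more versus controls, with final raw signal at or below 3038400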
PfM18AAP inh-1 – PfM18AAP inhibitors, malaria aminopeptidase, primary screen, biochemical, QFRET, recombinant enzyme | M18 aspartyl aminopeptidase (Plasmodium falciparum 3D7) | H-Glu-NHMec fluorogenic cleavage | inhibition, % at 7.35 µM | 1.2% of 290,000 active | AID 1822, 2009;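 active means inhibition above the campaign mean inhibition over all tested compounds plus 3 SD, cut at about 28% in these data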
GC-B act – human GC-B receptor activators, primary screen, HEK293 GC-B cells, cGMP TR-FRET, EC30 CNP; Atrial natriuretic peptide receptor 2 (Homo sapiens), P20594; 0% at EC30 CNP, 100% saturating CNP; 0.11% of 370,000 active; activation, % at 10 µM; AID 1920062, 2024;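 active means activation at 10 µM reaching about 35% in either raw or pattern-adjusted values, limit read from the data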
PfM18AAP inh-2 – PfM18AAP inhibitors, malaria aminopeptidase, confirmation, biochemical, QFRET, recombinant enzyme, triplicate; 28% of 2,400 active; shares compounds with PfM18AAP inh-1; inhibition, % at 7.35 µM; H-Glu-NHMec fluorogenic cleavage;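 active means mean inhibition over replicate wells above the hit cutoff set for the earlier primary screen, cut at about 29% in these data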
CTSL1 confirm – cathepsin L1 inhibitors, retest, confirmation, counter-screen for PFM18AAP inhibitor project, biochemical, QFRET, triplicate. shares compounds with PfM18AAP inh-1. purified cathepsin L1, Z-Leu-Arg-MCA fluorescence. inhibition, % at 5.96 µM. 2,400 tested, under 10 active. AID 2178, 2009;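 active means average inhibition across replicates above the hit cutoff set in the earlier primary screen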
Hits are given with their value; 0 = inactive; - = no result given; + = active, no number. Shown are actives, neighbours in structure and some others; about 2.2% of the full set was active somewhere.

SMILES	GC-A act	PLC-gamma1 inh	PLC-beta3 inh	Rce1 inhib	PfM18AAP inh-1	GC-B act	PfM18AAP inh-2	CTSL1 confirm
C(=N\Nc1ncnc2sc3c(c12)CCC3)/c1ccncc1	0	0	0	0	48.4	0	0	0
COCCCN1C(=O)[C@H](CC(=O)N2CCOCC2)[C@]2(C(=O)OC)CCCCC=C12	0	0	0	-	-	0	-	-
Cc1c(Cl)cccc1NC(=S)Nn1cnnc1	0	0	0	0	76	0	76	0
Nc1nncn1C(=O)c1cc(Br)ccc1Cl	0	0	0	0	46	0	48	0
CC1(c2ccc(OCC#N)cc2)C=C(c2ccc(OCC#N)cc2)n2nc(C(F)(F)F)nc2N1 (stereo not drawn)	0	0	0	+	0	0	-	-
COc1cc(/C=C/C(=O)CC(=O)/C=C/c2ccc(O)c(OC)c2)ccc1O	0	0	0	0	35.2	0	0	0
CCCC(=O)Nc1ccc(C(=O)N/N=C2\CC(=O)CC(C)(C)C2)cc1	0	0	0	0	39	0	0	0
CC(COc1ccccc1C#N)CN1CCC(C(O)(c2ccccc2)c2ccccc2)CC1 (stereo not drawn)	0	0	0	-	-	0	-	-
S=C(c1ccc(-c2ccc(Cl)cc2Cl)o1)N1CCCC1	0	0	0	0	0	0	-	-
O=C(c1ccc(F)cc1)C1CCN(C(=S)Nc2ccccc2Cl)CC1	0	0	0	0	0	0	-	-
COc1cccc(-c2ncn(CCc3ccccc3OC)c2CC(C)C)c1	0	0	0	-	-	0	-	-
CS(=O)(=O)c1ccc2c(c1)sc1nc(=O)c(/C=C3/C=CC(=O)C(O)=C3)c(N)n12	0	0	0	0	58	0	62	0
CCN1CCC2(CC1)C(C#N)=C(N)Oc1c2sc2nc(C)cc(C)c12	0	0	0	0	33.3	0	0	0
CCC[C@H]1[C@@H](OC(=O)NCc2cccs2)CC[C@@]23CCCN2C(=O)CCC[C@@H]13	0	0	0	-	-	0	-	-
CNCc1ccccc1Sc1ccc(O)c(O)c1	0	0	0	0	51	0	70	0
CSc1ncccc1C(=O)NNc1cc(Cl)ccc1Cl	-	-	-	0	32.9	-	0	0
O=C(N/N=C/c1ccc(O)c(O)c1)c1cccc(S(=O)(=O)N2CCCCC2)c1	0	0	0	-	56.2	0	50.8	0
CC(=O)N1CCC(=NNc2ncc(C(F)(F)F)cc2Cl)CC1	-	0	0	-	33.4	-	0	0
CNC(=S)NNC(=O)c1cn(C)nc1C	0	0	0	0	32.5	0	0	0
COc1cccc(C2c3[nH]c4ccccc4c3C[C@H]3C(=O)N(c4ccccc4C(=O)N4CCC(C(=O)O)CC4)C(=O)N23)c1 (stereo partly drawn)	0	0	0	0	0	51	-	-
Cc1ccc(-n2c(SCC(=O)Nc3ccc4cn[nH]c4c3)nnc2-c2ccccc2)cc1	0	0	0	-	-	0	-	-
CCC(CC)c1nnc(NC(=O)C2CC(=O)N(CCc3ccc(OC)c(OC)c3)C2)s1 (stereo not drawn)	0	0	0	0	-	0	-	-
COc1cccc(-n2c(CCn3nc(C)c([N+](=O)[O-])c3C)n[nH]c2=S)c1	0	0	0	0	32	0	0	0
CCn1c(CSc2nc3ccccc3s2)nnc1SCC(=O)c1ccc(O)c(O)c1	0	0	0	0	49	0	30	0
COc1ccc(/C(CC2(O)C(=O)Nc3ccccc32)=N\O)cc1 (stereo not drawn)	0	0	0	0	0	0	-	-
SMILES	GC-A act	PLC-gamma1 inh	PLC-beta3 inh	Rce1 inhib	PfM18AAP inh-1	GC-B act	PfM18AAP inh-2	CTSL1 confirm
CN1C2=N[C@@H](c3ccc4c(c3)OCO4)CC(=O)N2/C(=C\c2ccccc2)[C@H]1c1ccccc1	0	0	0	-	-	0	-	-
CSc1ncccc1C(=O)NCC(=O)Nc1ccc(F)c(F)c1	0	0	0	0	0	0	-	-
O=C1CC(c2ccco2)Sc2ccccc2N1 (stereo not drawn)	0	0	0	0	0	0	-	-
CCOC(=O)[C@@]12CN(C(=O)OC(C)(C)C)CC=C1N(Cc1ccc(OC)cc1)C(=O)[C@H]2CC(=O)NCc1ccccc1	0	0	0	-	-	0	-	-
N=c1c(S(=O)(=O)c2ccccc2)cc2c(=O)n3ccccc3nc2n1CCCN1CCOCC1	0	0	0	0	33.6	0	0	0
COCC(=O)Nc1sc2c(c1C(=O)OC)CCC(C)C2 (stereo not drawn)	0	0	0	0	0	0	-	-
Cc1ccc(NNC(=O)c2ccc(Cl)cc2)nn1	0	0	0	0	33	0	0	0
CC/C(C)=N\NC(=O)CNC(=O)c1ccc(Cl)cc1Cl	0	0	0	0	0	0	-	-
S=c1nc(C2COc3ccccc3O2)[nH][nH]1 (stereo not drawn)	0	0	0	0	35	0	0	0
O=C(Nc1ccc2c(c1)OCO2)OC1CC2CC1[C@H]1CCCCN1[C@H]2Cc1ccccc1 (stereo partly drawn)	0	0	0	-	-	0	-	-
C/C(CC(=O)Nc1ccc2ccccc2c1)=N\NC(=O)c1cnccn1	0	0	0	0	0	0	-	-
CCCn1c(-c2cccs2)nc2c1c(=O)[nH]c(=O)n2Cc1ccccc1	0	0	0	0	0	0	-	-
COc1ccc(/C=C2\SC(=O)N(CC(=O)NN3CCN(C)CC3)C2=O)cc1OC	0	0	0	0	37	0	0	0
O=C(O)C1CCN(C(=O)CCN2C(=O)S/C(=C\c3ccccc3)C2=O)CC1	0	0	0	0	37.0	0	0	0
C=CCc1c(C)nc(-c2ccccc2)nc1Nc1ccc(O)cc1	0	0	0	0	0	0	-	-
S=c1[nH]nc(Cc2noc3ccccc23)n1-c1ccccc1	0	0	0	0	33	0	0	0
N#C/C(=C\c1coc2ccc(O)cc2c1=O)C(=O)Nc1nc2ccccc2s1	0	0	0	0	51	0	0	0
NC(N)=N/N=C/c1cccc([N+](=O)[O-])c1O	0	0	0	-	43.3	0	0	0
CC(=O)c1cccc(N(C(=O)Cn2nnc3ccccc32)C(C(=O)NC2CCCCC2)c2cn(C)nc2C)c1 (stereo not drawn)	0	0	0	0	0	0	-	-
Cc1ccc(-n2c(O)c(/C=N/n3cnnc3)c3ccccc3c2=O)cc1	0	0	0	0	71	0	64	0
CCOc1cc(C(=O)NC(=S)Nc2nc(C)cc(C)n2)cc(OCC)c1OCC	0	0	0	0	0	0	-	-
